High-throughput results from PubChem BioAssay.
CYP2C19 inh: human CYP2C19 inhibition. P33261. CYP2C19 Supersomes, luciferin-H EGE luminescence, 30 min. inhibition, % at 5 µM. hit rate 21% among 96,000;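 active = CYP2C19 inhibition above a set limit at 5 µM in the primary screen, cut at about 50% in these data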;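 note: plate controls were negative control wells for no effect and 2.5 mM tranylcypromine positive control for full effect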
Target sequence (P33261 whole entry, looked up): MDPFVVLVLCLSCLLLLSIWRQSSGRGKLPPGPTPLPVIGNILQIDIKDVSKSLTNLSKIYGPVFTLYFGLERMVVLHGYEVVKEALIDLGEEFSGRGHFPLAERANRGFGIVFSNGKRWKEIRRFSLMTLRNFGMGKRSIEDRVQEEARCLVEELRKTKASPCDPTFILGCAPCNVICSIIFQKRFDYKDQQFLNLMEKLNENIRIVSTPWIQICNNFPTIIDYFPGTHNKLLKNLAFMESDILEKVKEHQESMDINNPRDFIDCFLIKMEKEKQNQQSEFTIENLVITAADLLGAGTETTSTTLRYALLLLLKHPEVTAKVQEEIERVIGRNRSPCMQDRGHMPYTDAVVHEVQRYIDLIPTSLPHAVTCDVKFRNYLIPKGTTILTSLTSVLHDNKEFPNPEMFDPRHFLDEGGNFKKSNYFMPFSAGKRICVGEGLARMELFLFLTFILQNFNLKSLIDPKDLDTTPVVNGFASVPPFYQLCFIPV
CYP2C19 activ: increases human CYP2C19 enzyme activity; recombinant CYP2C19, luciferin-H EGE luminescence; stronger effect = higher value; 0 = fully inhibited enzyme, 1 = untreated enzyme; activation factor at 5 µM; 96,000 tested, under 10 active; AID 1025;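 active = activation factor of at least 2 at 5 µM in the primary screen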;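 note: 0 = wells with 2.5 mM tranylcypromine and 1 = vehicle-only wells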
CYP2C9 inh: blocks human cytochrome P450 2C9 | P11712 | CYP2C9 Supersomes, luciferin-H conversion, luminescence | inhibition, % at 5 µM | hit rate 20% among 96,000 | AID 777;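 active = blocking of liver enzyme CYP2C9 beyond about 50% at 5 µM, limit read from the data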
PostGolgi yeast: growth inhibition of a yeast mutant, post-Golgi transport screen; post-Golgi transport phenotypic cell assay; AID 739; hit rate 0.9% among 98,000; inhibition, % at 10 µM;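 note: yeast cells grown in 1536-well plates; yeast grown about 18 h at 30C before absorbance read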
PostGolgi ctrl: growth of the yeast control strain, post-Golgi counter-screen | efflux-deficient yeast background strain, growth absorbance A615, 16 h | inhibition, % at 10 µM | hit rate 5% among 98,000
CYP2C9 act: increases human cytochrome P450 2C9 activity; P11712; recombinant CYP2C9, luciferin-H conversion, luminescence; stronger effect = higher value; factor 1 = untreated enzyme, 0 = blocked; activation factor at 5 µM; hit rate 1.4% among 96,000;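 active = activation factor of 2 or more for CYP2C9 at a 5 µM dose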;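 note: 0 = sulfaphenazole-blocked wells and 1 = vehicle-only wells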
* marks the source's active call; other numbers are inactive results; . = no result given. An excerpt weighted towards active compounds, which were near 32% of everything screened. Cut-off read from the data, not from the text of the source, unless noted: active = inhibition above about 30%; inactive = the rest.

SMILES	CYP2C19 inh	CYP2C19 activ	CYP2C9 inh	PostGolgi yeast	PostGolgi ctrl	CYP2C9 act
COC(=O)C1CCN(C(=O)/C=C/c2ccc(OC)cc2)CC1	40	0.6	16	-3	-3	0.8
NC(=O)CSc1nnc(C2CC2)n1Cc1ccccc1	-5	1	4	3	-1	1
CCCCOCCCNC(=O)c1c(-c2ccccc2)noc1C	68*	0.3	47	-2	6	0.5
Cc1ccc(S(=O)(=O)c2n[nH]n3c2nc(=O)c2ccccc23)cc1	-5	1.1	94*	-5	27	0.1
Cc1c(C(=O)N2CCOCC2)[nH]c2c1C(=O)CC(c1ccccc1Cl)C2 (stereo unspecified)	-8	1.1	-24	-1	21	1.2
CCc1ccc2c(c1)cc(CN(C(=S)Nc1ccccc1C)C1CC1)c1nnnn12	-2	1	45	16	-5	0.5
CC(=O)Nc1cccc(C(=O)OC(C(=O)c2ccc(C)c(C)c2)c2ccccc2)c1 (stereo unspecified)	0	1	4	-2	25	1
CC(C(=O)NC1CCCc2ccccc21)N1CCN(Cc2ccc3c(c2)OCO3)CC1 (stereo unspecified)	10	0.9	0	5	0	1
CCCCOc1ccc(CNC(=O)NS(=O)(=O)c2ccc(OCC(C)C)cc2)cc1	14	0.9	90*	-8	7	0.1
CCOC(=O)c1ccc(N2C(=O)c3n[nH]c(C)c3C2c2ccc(OC)c(OC)c2)cc1 (stereo unspecified)	82*	0.2	78*	-6	5	0.2
O=C(CSc1ncc(C(F)(F)F)cc1Cl)N1CCN(S(=O)(=O)c2ccc(Cl)cc2)CC1	79*	0.2	-57	-9	16	1.6
CCCCC(=O)Nc1ccc(NC(=O)c2cc(OC)c(OC)c(OC)c2)cn1	12	0.9	24	-9	-3	0.8
CC(C)c1nc2ccccc2n1CCC(=O)O	-38	1.4	-36	5	0	1.4
COc1ccccc1-c1nnc(SCC(=O)O)n1C	6	0.9	-10	5	7	1.1
CC(C)COC(=O)CNc1n[nH]c(=S)[nH]c1=O	-8	1.1	-12	-12	5	1.1
Cc1c(CN(C)C)c2c(n1C)C(=O)c1ccc(Br)cc1-2	0	1	-1	10	13	1
Cc1cc2cc(C(c3nnnn3Cc3ccco3)N3CCc4ccccc4C3)c(=O)[nH]c2cc1C (stereo unspecified)	4	1	8	12	23	0.9
COc1ccccc1NC(=O)c1ccc(NS(C)(=O)=O)cc1	8	0.9	-233	-9	28	3.3*
O=C(C(Sc1ccccc1)c1ccccc1)N1CCN(c2ccccc2F)CC1 (stereo unspecified)	86*	0.1	76*	5	16	0.2
C=CCOC(=O)Nc1ccc(Cl)cc1NC(=O)OCC=C	93*	0.1	65*	2	4	0.4
Cc1ccc(S(=O)(=O)NCCCN2CCOCC2)c(C)c1	64*	0.4	-56	0	7	1.6
Cc1[nH]c(=O)[nH]c(=O)c1S(=O)(=O)N1CCN(c2ccccc2F)CC1	1	1	2	20	3	1
CC1=C(C#N)C(c2cccnc2)C2=C(CC(c3ccc(Cl)cc3)CC2=O)N1 (stereo unspecified)	92*	0.1	73*	-1	1	0.3
c1cncc(-c2nc(NCc3ccco3)c3ccccc3n2)c1	24	0.8	62*	-5	57*	0.4
CCCNC(=O)NC(=O)CSc1nnc(C)n1N	-9	1.1	-24	-18	3	1.2
SMILES	CYP2C19 inh	CYP2C19 activ	CYP2C9 inh	PostGolgi yeast	PostGolgi ctrl	CYP2C9 act
CC1(C)C(=O)N(OCc2ccccc2)C(C)(C)C(=O)N1OCc1ccccc1	57*	0.4	36	4	13	0.6
C=CCOC(=O)C1=C(C)N=C2SCCC(=O)N2C1c1cccs1 (stereo unspecified)	43	0.6	14	-1	22	0.9
C=CCn1c(NCc2ccc(N(C)C)cc2)nc2ccccc21	96*	0	15	12	6	0.9
O=C1c2ccccc2C(O)(c2ncc[nH]2)N1CCc1ccccc1 (stereo unspecified)	92*	0.1	-1	-3	5	1
CCc1ccc(C(=O)Nc2nnn(CC)n2)cc1	46	0.5	50*	-2	7	0.5
CCOc1cc(C)c(Cl)cc1S(=O)(=O)NCc1ccc2c(c1)OCO2	99*	0	14	12	7	0.9
COc1cccc(C2CC(c3ccccc3OC)n3ncnc3N2)c1 (stereo unspecified)	96*	0	66*	-1	1	0.3
CCCCCc1ccc(CC(=O)Nn2c(C)nc3ccccc3c2=O)cc1	60*	0.4	95*	-3	41*	0.1
C=CCc1ccccc1OCCCCN1CCCC1	6	0.9	-11	-4	3	1.1
O=C(CN1CCOCC1)Nc1ccc(S(=O)(=O)NC2CCCCC2)cc1	20	0.8	17	12	-9	0.8
CCCNC(=O)C(=O)NCCC1=CCCCC1	54*	0.5	10	1	3	0.9
O=C(NCC1c2ccccc2CCN1C(=O)CN1C(=O)c2ccccc2C1=O)C1CCCCC1 (stereo unspecified)	-8	1.1	72*	-2	8	0.3
CC(=O)c1ccc(NC(=O)C2(c3ccccc3)CCOCC2)cc1	34	0.7	50*	-11	-1	0.5
Cc1cccc(-n2c(-c3csc(C)c3)n[nH]c2=S)c1	35	0.6	21	-1	5	0.8
CCCCN(CCCC)S(=O)(=O)c1ccc(C(=O)Nc2nnc(COC)o2)cc1	3	1	19	1	-3	0.8
CCCNC(=O)c1ccc2nc(-c3ccccc3)c(-c3ccccc3)nc2c1	7	0.9	51*	10	27	0.5
CC1CCN(C(=O)C2CCN(C(=O)c3cc4sccc4n3Cc3ccc(F)cc3)CC2)CC1	31	0.7	73*	2	29	0.3
Cc1ccc(C(=O)NNC(=S)NC(=O)c2ccc(Cl)cc2)cc1	0	1	87*	-5	11	0.1
CC1(c2ccc3c(c2)OCO3)NC(=O)N(CC(=O)NCCC2=CCCCC2)C1=O (stereo unspecified)	9	0.9	19	-1	-4	0.8
C#CCOC(=O)CCC(=O)NCCc1ccccc1	67*	0.3	26	-8	6	0.7
Cc1ccc(SCCNC(=O)C(CO)(CO)CO)cc1	-5	1.1	-8	-7	3	1.1
Cc1ccc2oc3c(c(=O)c2c1)C(c1cccc(O)c1)N(c1ccccn1)C3=O (stereo unspecified)	20	0.8	-11	-14	8	1.1
O=C(CN(C(=O)CCC(=O)Nc1ccccn1)c1ccc2c(c1)OCO2)NCc1ccco1	49	0.5	31	9	1	0.7
CCN(CCCNC(=O)CC1Oc2ccc(C)cc2NC1=O)Cc1ccccc1 (stereo unspecified)	-4	1	-1	3	8	1
